Measured values reported in PubChem BioAssay AID528 (NMMLSC, 2006).
Among all 24,000 compounds or so, fewer than 10 were called active. Roughly 9% stayed inconclusive and do not appear here.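 The calls were made as follows: active = fluorescent ligand binding to cells raised by more than 40% of the manganese-induced maximum; inconclusive = compound's own fluorescence above 85% of the ligand control signal; inactive = the rest.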 These entries were drawn from the full list.

What follows are compounds tested against Integrin alpha-4 (Homo sapiens) (UniProt P13612) (assay: increased LDV-FITC ligand binding on VLA-4 – Jurkat cells, flow cytometry, primary screen (AID 528;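 also: 0% = ligand binding without compound and 100% = manganese-stimulated maximal binding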)). Conditions: stronger effect = higher value, screened at 10 µM (by protocol).
Integrin alpha-4 (Homo sapiens), sequence (P13612 whole entry, looked up): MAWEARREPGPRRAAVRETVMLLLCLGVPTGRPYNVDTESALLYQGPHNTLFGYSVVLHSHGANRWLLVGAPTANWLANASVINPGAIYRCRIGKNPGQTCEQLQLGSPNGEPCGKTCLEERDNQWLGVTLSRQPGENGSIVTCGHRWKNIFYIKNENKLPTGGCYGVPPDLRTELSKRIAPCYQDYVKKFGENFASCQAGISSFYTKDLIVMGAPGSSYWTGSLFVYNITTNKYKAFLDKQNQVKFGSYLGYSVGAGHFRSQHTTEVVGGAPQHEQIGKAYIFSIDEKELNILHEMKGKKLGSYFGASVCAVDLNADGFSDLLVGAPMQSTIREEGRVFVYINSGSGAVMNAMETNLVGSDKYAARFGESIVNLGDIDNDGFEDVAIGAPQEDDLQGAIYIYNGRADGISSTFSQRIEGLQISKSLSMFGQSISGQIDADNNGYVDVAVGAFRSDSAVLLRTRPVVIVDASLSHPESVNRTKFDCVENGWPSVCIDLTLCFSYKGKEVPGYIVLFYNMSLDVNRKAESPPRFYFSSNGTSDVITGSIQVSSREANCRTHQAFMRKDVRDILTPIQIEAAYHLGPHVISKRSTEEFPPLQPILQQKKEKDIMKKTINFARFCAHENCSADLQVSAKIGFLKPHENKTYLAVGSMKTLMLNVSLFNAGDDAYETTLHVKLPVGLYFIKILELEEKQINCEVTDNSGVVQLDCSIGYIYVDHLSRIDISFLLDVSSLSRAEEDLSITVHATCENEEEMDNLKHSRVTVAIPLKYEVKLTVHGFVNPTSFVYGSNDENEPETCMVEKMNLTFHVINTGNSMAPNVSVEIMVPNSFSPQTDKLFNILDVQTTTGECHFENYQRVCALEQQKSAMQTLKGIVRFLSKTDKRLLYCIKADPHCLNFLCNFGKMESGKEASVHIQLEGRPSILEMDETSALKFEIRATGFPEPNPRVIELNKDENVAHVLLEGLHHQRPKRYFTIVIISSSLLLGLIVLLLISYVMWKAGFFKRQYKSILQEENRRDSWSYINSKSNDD

activation, inactive:
Cc1ccccc1S(=O)(=O)Cc1ccc(C(=O)NCCN2CCCCC2C)o1 (centres undefined) -1%
Nc1c(C(=O)NCc2ccccc2)nnn1Cc1cccc(Cl)c1 -4%
CCCCCOC(=O)C1=C(C)Nc2nnnn2C1c1ccc(OC)c(OC)c1OC (centres undefined) -4%
CCC(=O)N1c2ccc(S(=O)(=O)CCC(=O)N3CCN(c4ccccc4)CC3)cc2CC1C (centres undefined) -5%
COc1ccc(OC)c(CNC(=O)CCc2nc(-c3cccs3)no2)c1 2%
Cc1ccccc1NC(=O)c1ccccc1 -14.5%
CCOC(=O)N1CCC(NC(=O)CCc2cn(C)c3ccccc23)CC1 8%
COc1cc2[nH]c(=S)n(Cc3ccc(C)o3)c(=O)c2cc1OC 0%
CCOC(=O)CNC(=O)CN1C(=O)CCSc2ccccc21 6%
CCOC(=O)c1ccc(CS(=O)c2ccc(Cl)cc2)o1 (centres undefined) 4%
COC(=O)C1=C(C)OC(N)=C(C#N)C1c1cc(OC)ccc1OC (centres undefined) -3%
Cc1ccc(NC(=O)C2CC(c3ccc(F)cc3)=NO2)cc1 (centres undefined) 3%
CCc1c(C)c2c(C)[nH]nc2oc1=O -1%
CC12COC3(C(=O)Nc4ccc(Cl)cn4)CC1CCC32C (centres undefined) 5%
Cc1ccc(S(=O)(=O)NCC(=O)N(CC(=O)NC2CCCCC2)Cc2ccco2)cc1 2%
O=C1Nc2c(Br)cc(Br)cc2C1(O)N1CCOCC1 (centres undefined) 9%
CCOC(=O)N1CCN(C(=O)C2CC(c3ccc(F)cc3)=NO2)CC1 (centres undefined) 6%
Clc1ccc(Cc2nn3c(-c4ccncc4)nnc3s2)cc1 2%
CCOCCc1c(O)nc(SCC(=O)NCc2ccco2)[nH]c1=O -1%
COc1cccc(C(=O)Nc2c3c(nn2-c2cccc(C)c2C)CS(=O)(=O)C3)c1OC -3%
COc1ccc2oc(=O)c(C(=O)N3CCN(c4ccccc4F)CC3)cc2c1 3.5%
CCOc1ccccc1NC(=O)C1CCN(S(=O)(=O)c2c(C)nn(C)c2C)CC1 2%
COc1ccc(CCNC(=O)CCCCn2c(=O)[nH]c3ccccc3c2=O)cc1OC 4%
C#CC(C)(C)NC(=O)CSc1nc2c(c(=O)n(C)c(=O)n2C)n1CCCC 8%
CCCS(=O)(=O)N1CCCC(C(=O)N2CCN(c3ccccc3)CC2)C1 (centres undefined) 0%
CCOC(=O)C1CCCN(C(=O)C2CCN(c3nnc(-n4cccc4)s3)CC2)C1 (centres undefined) -1%
CCOC(=O)N1CCC(Nc2c(NCCCN3CCN(c4ccc(OC)cc4)CC3)c(=O)c2=O)CC1 -4%
COC(=O)c1ccc(NC(=O)CSc2nnc(Cc3cccn3C)n2-c2ccc(F)cc2)cc1 -4%
Cc1noc(C)c1S(=O)(=O)N(CC(=O)Nc1ccc2c(c1)OCCO2)c1ccc(C(C)C)cc1 -8%
Cn1c(C(=O)N2CCC(C(N)=O)CC2)cc2c(=O)n(C)c3ccccc3c21 -1%
O=C(Nc1ccccc1C(=O)N1CCOCC1)C1CCC(=O)N1C1CCCC1 (centres undefined) 8%
CN1CCN(S(=O)(=O)c2ccc3[nH]cc(C(=O)O)c(=O)c3c2)CC1 2%
Cc1ccnc(N2C(=O)c3ccccc3C2Nc2ccc3c(c2)OCCO3)c1 (centres undefined) -5%
COCCCNC(=O)c1ccc(CNS(=O)(=O)c2ccc(NC(C)=O)cc2)cc1 -3.5%
Cc1nc(N2CCN(c3ncccn3)CC2)c2oc3ccccc3c2n1 -3.5%
CC(C)OCCCNC(=O)C1CC(=O)N(C2CCCCCCC2)C1 (centres undefined) -1%
Cc1ccc(S(=O)(=O)N2CCCC2CO)cc1 (centres undefined) 5%
COc1ccc(C(=O)NC(=O)CSc2nnc(-c3ccco3)n2-c2ccccc2)cc1 1.3%
Cc1ccccc1CN1CCN(C(=O)c2cccc(F)c2)CC1 4%
CC1CCN(Cc2nc3c(c(=O)n(C)c(=O)n3C)n2Cc2cccc3ccccc23)CC1 2%
CCOc1nc(OCC)nc(-n2cc(-c3ccccc3)nn2)n1 2%
FC(F)Oc1ccccc1C1CC(c2ccc(Br)s2)Nc2ncnn21 (centres undefined) 3%
Cc1cc(Nc2cccc(F)c2)n2ncnc2n1 -0.5%
O=C(c1ccco1)N1CCN(C(=O)c2ccc(COc3ccc(F)cc3)o2)CC1 0%
Cn1c(CNC(=O)C(C)(C)C)nc2ccccc21 -3%
Cc1cc(NS(=O)(=O)c2ccccc2)no1 5.5%
CCOC(=O)c1cn(CC(=O)Nc2ccc(C(C)C)cc2)nn1 -2%
Cc1cccc(C)c1NC(=O)N1CC=C(n2c(=O)[nH]c3ccccc32)CC1 0%
Cc1ccc(S(=O)(=O)n2nc(OC(=O)C(C)(C)C)cc2N)cc1 4%
CCOC(=O)c1c(C)c(C(=O)NCCc2ccc(S(N)(=O)=O)cc2)c(C)n1CC 16%
O=C(O)C1C2C=CC(C2)C1C(=O)N1CCN(CCO)CC1 (centres undefined) -2%
Cc1cnc(C(=O)OCC(=O)Nc2ccc(Cl)cc2Cl)cn1 3%
CCOC(=O)Cn1c(CN(Cc2ccccc2)Cc2ccccc2)nc2c1c(=O)[nH]c(=O)n2C -5%
O=S(=O)(O)CCN1CCOCC1 -6%
O=C(NC1CCCCC1)C1CCCN(S(=O)(=O)c2cccs2)C1 (centres undefined) -10.5%
COc1ccc(C(=O)NCc2cn3ccccc3n2)cc1 -2%
Cc1ccccc1NC(=O)Cc1nnc(SCC(=O)N2CCN(c3ccccc3)CC2)n1C 0.5%
CC(C)CCNC(=O)CCNS(=O)(=O)c1ccc(Cl)cc1 -2.7%
COc1ccccc1-c1c(C)nn2c(C)c(C(C)=O)cnc12 -2%
COc1cccc(OCC(O)CN2CCN(CCO)CC2)c1 (centres undefined) 3.3%
CCCC(=O)Nc1cccc(-c2cn3ccsc3n2)c1 3%
Cc1noc(C)c1S(=O)(=O)NCCc1ccc(S(N)(=O)=O)cc1 3%
CC(=O)N(CC1CCCO1)C1(C(=O)NC2CCCC2)CCCCC1 (centres undefined) 0%
COC(=O)c1ccc(CN(c2ccccc2OC)S(=O)(=O)c2cccs2)o1 -2%
O=C(CCS(=O)(=O)Cc1ccccc1F)NCCCN1CCCCC1 -2%
COc1ccc(CN2C(=O)CN=C2Nc2ccc(C)cc2C)cc1 6%
COc1cccc(N2C(=O)CC(N3CCN(S(=O)(=O)c4ccccc4)CC3)C2=O)c1 (centres undefined) -2%
CN(CCCNC(=O)CN1C(=O)CC(C)(C)S(=O)(=O)c2ccccc21)C1CCCCC1 6%
Cc1ccc(NC(=O)CCNS(=O)(=O)c2ccc3c(c2)oc(=O)n3C)cc1C 9%
O=C(COC(=O)c1ccccc1C(=O)c1ccccc1)c1ccco1 2.5%
CNC(=O)Nc1cc(C(C)(C)C)no1 -2%
Cc1cc(=O)n2nc(N3CCCC(C(=O)NCCC4=CCCCC4)C3)sc2n1 (centres undefined) -3%
CC(c1cccnc1)N(CCN(C)C)C(=O)Nc1ccc(Cl)c(Cl)c1 (centres undefined) -2%
CSc1sc(C)cc1C1C(C#N)=C(N)N(c2cccnc2)C2=C1C(=O)CCC2 (centres undefined) 0%
COc1ccc(C2C3=C(OC(C)=O)c4ccccc4C3=Nc3c2c(=O)n(C)c(=O)n3C)cc1 (centres undefined) -0.5%
COCCNC(=O)CN1C(=O)CSc2ncccc21 2.7%
CC(=O)Nc1ccc(S(=O)(=O)N2CCC(N(C)CCC(C)C)CC2)cc1 4%
CCOC(=O)N1CCC(NC(=O)COc2cc(=O)n(C)c3ccccc23)CC1 -3%
O=C(O)CCN1C(=O)CC2(CCCCC2)C1=O -1%
c1cc(-c2nn[nH]n2)ccc1CN1CCCCC1 1%
O=C(O)CSCNC(=O)CC12CC3CC(CC(C3)C1)C2 13%
CCC(C)NC(=O)C1CCC(=O)N1Cc1ccc(C)cc1 (centres undefined) 4%
O=c1c(-c2ccccc2)coc2c(CN3CCOCC3)c(O)ccc12 9.5%
Cc1noc(C)c1S(=O)(=O)N(CC(=O)NCc1ccc(Cl)cc1)c1ccc2c(c1)OCO2 3%
CC(C)C(=O)Nc1c(C(=O)c2ccc(F)cc2)oc2ccccc12 -2%
O=C(CCCCn1c(=O)[nH]c2ccccc2c1=O)NCc1ccc2c(c1)OCO2 10%
CCCC(=O)NC(C)C(c1cccs1)N1CCN(c2ccccc2)CC1 (centres undefined) -2%
Cn1cccc1C1(C(F)(F)F)NCCNC1=O (centres undefined) 1%
Cc1ccccc1CSc1nnc(Cn2c(=O)sc3ccccc32)n1C 4%
Nc1nonc1C(=O)NCCc1ccccc1 6%
CCOc1ccc(-c2nnc3ccc(SC)nn23)cc1 4%
CCOc1ccc(-n2c(SC(C)C(=O)OC)nc3c(c2=O)SCC3)cc1 (centres undefined) 0%
O=C(NCc1ccco1)C1CCCN(S(=O)(=O)c2cnc[nH]2)C1 (centres undefined) -5%
O=C(Nc1nsc(-c2ccccc2)n1)c1ccncc1 4%
COc1nc(Oc2ccc(=O)n(C)n2)nc(N(C)C)n1 4%
C=CCOc1ccc(C2/C(=C(\O)c3c(C)[nH]c(C(=O)OC)c3C)C(=O)C(=O)N2CCN(C)C)cc1 (centres undefined) -6%
CCOC(=O)C1CCN(C(=O)c2oc3ccc(S(=O)(=O)N4CCCCCC4)cc3c2C)CC1 -3%
O=C(O)c1ccc(NC(=O)c2cccs2)cc1 -2.5%
CCC1Oc2ccc(Cl)cc2N(CC(=O)O)C1=O (centres undefined) 2%
